BJeLR lethal: MLPCN primary cell-based screen for lethality selective to Ras in HRASV12 cells | inhibition, % (test concentration not listed) | AID 1554, 2009 | 300,000 tested, 0.17% active | BJeLR (HRASV12) viability, CellTiter-Glo ATP luminescence, 48 h; in the data active = inhibition above about 50%
DUSP3 inh: VHR1 phosphatase inhibitors, primary screen, biochemical, absorbance, uHTS. AID 1654, 2009. inhibition, % at 13.3 µM. recombinant VHR phosphatase, pNPP absorbance. Dual specificity protein phosphatase 3 (Homo sapiens), P51452. 290,000 tested, 0.52% active; in the data active = inhibition above about 50%
Target sequence (P51452 whole entry, looked up): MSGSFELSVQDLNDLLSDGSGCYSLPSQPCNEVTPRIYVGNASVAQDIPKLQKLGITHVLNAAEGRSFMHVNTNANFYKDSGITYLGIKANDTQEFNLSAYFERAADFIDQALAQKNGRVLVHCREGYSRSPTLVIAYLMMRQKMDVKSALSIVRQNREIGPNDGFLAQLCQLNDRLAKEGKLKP
PrPC surface inh: inhibitors of human cell surface prion protein PrPC, primary screen, cell-based, TR-FRET; TR-FRET read-out; inhibition, % at 13.8 µM; 370,000 tested, 0.43% active; AID 720596, 2013; in the data active = inhibition above about 24%
Sa ugtP lethal: growth inhibition of ugtP-null S. aureus, primary screen, RN4220 ugtP deletion, OD600. 330,000 tested, 0.54% active. 16 h. growth inhibition, % (no concentration beside the values); in the data active = growth inhibition above about 68%
3CLpro inhibitor: SARS-CoV 3CLpro protease inhibitors, primary screen, biochemical, quenched FRET; Replicase polyprotein 1ab (Severe acute respiratory syndrome coronavirus), P0C6X7; recombinant SARS-CoV 3CLpro, quenched FRET peptide cleavage; inhibition, % at 6 µM; 290,000 tested, 0.14% active; AID 1706, 2009; in the data active = inhibition above about 12%
Sa RN4220 lethal: growth inhibition of S. aureus RN4220, primary screen, OD600; inhibition, % (test concentration not listed); 16 h; 330,000 tested, 0.33% active; in the data active = inhibition above about 85%
Hits are given with their value; – = inactive; · = not tested or not shown. Shown are actives, neighbours in structure and some others; about 1.4% of the full set was active somewhere.

SMILES	BJeLR lethal	DUSP3 inh	PrPC surface inh	Sa ugtP lethal	3CLpro inhibitor	Sa RN4220 lethal
COc1cccc(-c2nc(OC(C)C)c3ccccc3n2)c1	–	–	–	94	–	–
CCC(C)C(NC(=O)Nc1ccc(C(C)=O)cc1)C(=O)OC (centres undefined)	·	·	·	–	·	–
COc1cc(NC(=O)COn2nnc3ccc(S(C)(=O)=O)cc32)cc(OC)c1	–	–	–	–	–	–
OC(CN1C2=NCCCN2c2ccccc21)c1ccc2c(c1)OCO2 (centres undefined)	–	–	–	–	–	–
COc1ccccc1-c1n[nH]c2c1C(C)CCC2C(C)C (centres undefined)	·	·	·	–	·	–
Clc1ccc2c(c1)Nc1ccccc1CC2	–	·	–	89	·	–
Nc1ncnc2c1nc(Sc1ccc(Cl)cc1)n2C1OC2COP(=O)(O)OC2C1O (centres undefined)	·	·	·	–	·	–
N=c1c2c(n(Cc3ccc(Cl)c(Cl)c3)c3c1CCC3)CCCC2	–	–	–	99	–	91
O=C(N/N=C1\CCCc2ccccc21)c1cccc(Br)c1	–	–	–	·	–	·
CN1C(=O)C2C(C=Cc3ccccc3)N3C(=O)CN(CCO)C(=O)[C@@]3(Cc3ccccc3)C2C1=O (some centres undefined)	·	·	·	–	·	–
Cc1cccnc1Nc1nc(-c2ccccn2)cs1	53	–	–	99	–	98
CCCCCn1c(=O)c(C(=O)Nc2cc(C)ccn2)c(O)c2ccccc21	–	–	–	–	–	–
COc1ccc(CN2CCN(Cc3cccc(Oc4ccccc4)c3)CC2)c(OC)c1OC	–	–	–	–	–	–
O=C(NNc1ccc(-c2csnn2)cc1)c1ccccc1C(F)(F)F	–	–	–	–	–	–
Cc1nn(-c2ccccc2)c(Cl)c1/C=C1\SC(=S)NC1=O	–	–	–	99.4	–	100.0
O=C(COn1nnc2ccc(S(=O)(=O)N3CCOCC3)cc21)Nc1c(F)c(F)c(F)c(F)c1F	–	–	–	–	–	–
CCCC=C1CCCOC(C(=O)NCc2ccc(C)o2)(C(F)(F)F)C1 (centres undefined)	·	·	·	–	·	–
CCC(CC)C(=O)Oc1c(Sc2ccccc2[N+](=O)[O-])c(C)nn1C(C)(C)C	–	–	–	95.6	–	–
CCOc1ccc(CCNC(=O)c2cc([N+](=O)[O-])ccc2N2CCOCC2)cc1OCC	–	50	–	–	–	–
COCc1cc(Sc2c(Cl)cccc2Cl)nc(-c2ccccc2)n1	–	–	–	85	–	–
CN(C)c1ccc(/C=C/c2ccc3ccccc3[n+]2C)cc1	–	–	–	95	–	97
COc1ccc(S(=O)(=O)N2CCOCC2)cc1NC(=O)CCNC(=O)c1ccc(Br)cc1	108	·	–	–	·	–
CCOC(=O)C1C2COc3cc(OC)ccc3C2N2C(=O)c3cc(OC)ccc3NC(=O)[C@@]12C (some centres undefined)	·	·	·	–	·	–
CC1CN=C(Nc2ccccc2)N1CC1CCC1 (centres undefined)	·	·	·	–	·	–
CC(NC(=O)c1nc[nH]c1C(=O)NCC(=O)OC(C)(C)C)C(=O)OCc1ccccc1 (centres undefined)	·	·	·	–	·	–
CCC1CCCCN1S(=O)(=O)c1ccc([N+](=O)[O-])cc1 (centres undefined)	–	51	–	–	–	–
CC1CN(c2ccc([N+](=O)[O-])c(NCCOc3ccccc3)c2)CC(C)N1 (centres undefined)	–	51.5	–	–	–	–
Cc1nc2cc(C(=O)OCC(=O)NC34CC5CC(CC(C5)C3)C4)ccc2n1-c1ccccc1	–	–	–	–	–	–
O=C1C=C(c2cc(C(F)(F)F)cc(C(F)(F)F)c2)CC(c2ccc(Cl)cc2)C1 (centres undefined)	·	·	·	–	·	–
Cn1c(=O)c(C(=O)NC2CCCCCCC2)c(O)c2ccccc21	–	–	–	–	–	–
